Compounds with a hit are over-represented: about 2.2% of the library has one in this group of screens.
IEC-6 tox = cytotoxicity in IEC-6 intestinal epithelial cells, primary screen, cytotoxicity control for KLF5 inhibitor project, cell-based, luminescence; IEC-6 cytotoxicity, luminescence viability; inhibition, % at 5 µM; 290,000 tested, 0.78% active; in the data active = inhibition above about 22%
aSyn 5UTR inh = MLPCN primary screen, SNCA 5' untranslated region. alpha-synuclein 5'UTR reporter, inhibitor activity. inhibition, % (tested at 7.5 µM). 300,000 tested, 0.82% active; in the data active = inhibition above about 60%;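 note: H4 neuroglioblastoma cells stably carrying SNCA 5'UTR luciferase fusion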
BaF3 parental = parental Ba/F3 cell viability inhibition, counter-screen for JAK2V617F inhibitor project, murine pro-B, CellTiter-Glo luminescence. CellTiter-Glo ATP luminescence. inhibition, % at 5.6 µM. 220,000 tested, 1.1% active. AID 1486, 2009;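 active = inhibition above a per-campaign cutoff, the mean inhibition of all tested compounds plus 3 SD, cut at about 27% in these data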
KLF5 inhibitor = KLF5 expression inhibitors, primary screen, DLD-1 cells, luminescence. DLD-1 KLF5 promoter-luciferase reporter. inhibition, % at 5 µM. 290,000 tested, 0.23% active;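 active = inhibition above a per-plate limit of that plate's mean compound inhibition plus 3 SD, cut at about 60% in these data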;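 note: higher means less KLF5 promoter-driven luciferase light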
APP 5UTR inh = inhibitors of APP translation via 5'UTR reporter, primary screen, APP 5'UTR luciferase, SH-SY5Y cells; SH-SY5Y APP 5'UTR-luciferase reporter, luminescence; inhibition, % at 2 µM; 190,000 tested, 0.82% active;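 active = inhibition above a set limit, derived from the sample mean plus 3 SD, cut at about 45% in these data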
Ba/F3 V617F tox = reduced viability of JAK2V617F-dependent Ba/F3 cells, primary screen, JAK2V617F inhibitor project, cell-based, Ba/F3 EpoR-JAK2V617F, luminescence; inhibition, % at 5.6 µM; ATP luminescence; 220,000 tested, 1.1% active;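 active = inhibition above the campaign mean plus 3 SD over all tested compounds, cut at about 24% in these data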;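 note: cytokine-independent growth of Ba/F3 cells driven by EpoR plus mutant JAK2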
Large screens that a line does not name were inactive.

COc1ccc(CNC(=O)CCC2N=C3c4ccccc4N=C(SCC(=O)NCC4CCCO4)N3C2=O)cc1 (configuration not stated)	none (no result: BaF3 parental, APP 5UTR inh, Ba/F3 V617F tox)
Cc1ccc(N(CC(=O)NC2CCCC2)C(=O)CNC(=O)c2cccs2)cc1C	none (no result: BaF3 parental, APP 5UTR inh, Ba/F3 V617F tox)
Cc1cc(C(=O)COC(=O)c2ccccc2Br)c(C)n1CC1CCCO1 (configuration not stated)	none (no result: APP 5UTR inh)
Clc1cccc(NCc2ccccc2)n1	none
CC(C)(C)c1ccc(Cn2cnc(-c3ccc([N+](=O)[O-])cc3)c2)cc1	BaF3 parental 39
CC(=O)Nc1ccc(Nc2nc(-c3c(C)nc4ccccn34)cs2)cc1	aSyn 5UTR inh 87 (no result: IEC-6 tox, BaF3 parental, KLF5 inhibitor, APP 5UTR inh, Ba/F3 V617F tox)
COc1ccc(/C=N/NC(=O)c2cc3cc(OC)c(OC)cc3[nH]2)cc1	none (no result: BaF3 parental, APP 5UTR inh, Ba/F3 V617F tox)
CN1C(=CC=C2C=C(I)C(=O)C(I)=C2)C(C)(C)c2ccccc21	BaF3 parental 33 (no result: aSyn 5UTR inh, APP 5UTR inh)
O=C(NCc1cccs1)c1nc2c(nnn2Cc2ccccc2Cl)c(=O)[nH]1	aSyn 5UTR inh 77.0
O=C(Nc1cccc(S(=O)(=O)N2CCCCC2)c1)c1ccc([N+](=O)[O-])o1	APP 5UTR inh 45
CCNc1oc(-c2ccc(OC)cc2)nc1S(=O)(=O)c1ccc(Br)cc1	APP 5UTR inh 49.0
O=C(Nc1nccs1)c1cn2ccccc2n1	aSyn 5UTR inh 65 (no result: APP 5UTR inh)
O=C(O)Cc1ccc(NC(=O)c2ccc(NC(=O)C3CC3)cc2)cc1	none (no result: BaF3 parental, APP 5UTR inh, Ba/F3 V617F tox)
CCc1ccc(/C=N/NC(=O)c2cc(-c3ccncc3)nc3ccccc23)s1	aSyn 5UTR inh 83, APP 5UTR inh 91
Cc1ccc(C(=O)Nn2c(C)nc3ccccc3c2=O)cc1C	none (no result: BaF3 parental, APP 5UTR inh, Ba/F3 V617F tox)
Cc1ccc(/C=C/c2nc3ccccc3c(=O)[nH]2)cc1	aSyn 5UTR inh 67.8 (no result: APP 5UTR inh)
O=C(Nc1ccc2c(c1)OCCO2)c1cccc2nc3ccccc3nc12	aSyn 5UTR inh inconclusive, APP 5UTR inh 45.7
CCSc1nnc([C@H](Cc2ccccc2)NC(=O)OC(C)(C)C)o1	none
COc1ccccc1N1C(=O)C=C(Sc2nc(C)cc(C)n2)C1=O	none (no result: APP 5UTR inh)
O=C(Nc1ccc2c(c1)OCCO2)c1ccccn1	aSyn 5UTR inh 88.0
CCn1c(SCC(=O)Nc2ccc(N3CCOCC3)cc2)nnc1-c1ccncc1	none (no result: BaF3 parental, APP 5UTR inh, Ba/F3 V617F tox)
Cc1[nH]n(-c2ccccc2)c(=O)c1N=Nc1ccccc1O	aSyn 5UTR inh inconclusive, APP 5UTR inh 57.5
O=C(CNC(=O)C(c1ccccc1)c1ccccc1)N/N=C/c1cccnc1	none (no result: APP 5UTR inh)
Cc1cccc(-n2cnc3c(sc4nc(N5CCOCC5)c5c(c43)CCCC5)c2=O)c1	none (no result: APP 5UTR inh)
Oc1ccc(N=Nc2ccc3c(c2)OCCO3)c(O)c1	aSyn 5UTR inh 62.1 (no result: APP 5UTR inh)
COc1ccc(NC(=S)N2CCCCCC2)cc1OC	none
COc1ccc(C2=NOC(C(=O)NCc3ccccc3)C2)cc1 (configuration not stated)	IEC-6 tox 27.1
O=C(Nc1cccs1)Nc1ccccc1Cl	none
CCOC(=O)c1[nH]cnc1N=Nc1c(O)ccc2ccccc12	aSyn 5UTR inh 90.6, APP 5UTR inh 52.5
O=C(/C=C/Nc1ccc(Br)cc1F)c1ccccc1	aSyn 5UTR inh 78
Fc1ccccc1-c1n[nH]c(=S)n1C1CC1	none (no result: BaF3 parental, APP 5UTR inh, Ba/F3 V617F tox)
Cc1nc2ncccn2c1-c1csc(Nc2ccc(S(N)(=O)=O)cc2)n1	none (no result: BaF3 parental, APP 5UTR inh, Ba/F3 V617F tox)
Cc1c(C(=O)N/N=C/c2ccc(Cl)cc2)[nH]c2ccc(Cl)cc12	APP 5UTR inh 92.7
COC(=O)c1sccc1NC(=S)N1CC(C)CC(C)C1 (configuration not stated)	none (no result: APP 5UTR inh)
Cn1c(=O)c(-c2cc(Br)ccc2N)nc2ccccc21	BaF3 parental 46, Ba/F3 V617F tox 40
Cc1ccn2c(Nc3ccc4c(c3)OCO4)c(-c3ccccn3)nc2c1	APP 5UTR inh 52.4
Cc1cccn2cc(COc3cccc([N+](=O)[O-])c3)nc12	none
Cc1onc(-c2ccccc2)c1C(=O)/C=C/N(C)C	none (no result: APP 5UTR inh)
Cc1ccccc1C(=O)Nc1cccc(N)c1	APP 5UTR inh 56
O=C(NC(=S)NNC(=O)[C@H]1C[C@@H]1c1ccccc1)c1cccc(F)c1	aSyn 5UTR inh 67 (no result: APP 5UTR inh)
O=C(Nc1nc(-c2ccccn2)cs1)C1CC1	none
O=C(Nc1cccc(Cl)c1N1CCCC1)c1ccc([N+](=O)[O-])o1	none (no result: aSyn 5UTR inh)
Fc1cccc(Cl)c1CSC1=NCCS1	none (no result: BaF3 parental, APP 5UTR inh, Ba/F3 V617F tox)
CCCCNC1=CC(=O)C(=O)c2ccccc21	none
N=c1c2c(n(Cc3ccc(F)cc3)c3c1CCC3)CCC2	BaF3 parental 65, Ba/F3 V617F tox 49
COc1ccc(CCNc2ncnc3sccc23)cc1OC	BaF3 parental 69.5, Ba/F3 V617F tox 64.5
CCC(C)Nc1nc(-c2ccccn2)nc2ccccc12 (configuration not stated)	aSyn 5UTR inh 69 (no result: BaF3 parental, APP 5UTR inh, Ba/F3 V617F tox)
COCCN(Cc1cc2ccc(C)cc2n2nnnc12)Cc1nnnn1C(C)(C)C	APP 5UTR inh 46
O=C(O)c1ccc(S(=O)(=O)N2CCC3(CC2)CC(=O)c2ccccc2O3)cc1	none (no result: IEC-6 tox, BaF3 parental, KLF5 inhibitor, APP 5UTR inh, Ba/F3 V617F tox)
Oc1ccc(CNc2ccc(F)cc2)c2cccnc12	aSyn 5UTR inh 76
Fc1ccc(-c2nnc3ccccn23)cc1	BaF3 parental 81
O=C(CN1C(=O)c2ccccc2S1(=O)=O)c1ccc(F)cc1	aSyn 5UTR inh 92 (no result: APP 5UTR inh)
Cn1c(=O)[nH]c2cc3ccccc3cc21	aSyn 5UTR inh 62
COc1cccc(NC(=O)C2CCCN2S(=O)(=O)c2ccc3c(c2)n(C)c(=O)c(=O)n3C)c1 (configuration not stated)	none (no result: BaF3 parental, APP 5UTR inh, Ba/F3 V617F tox)
COC(=O)c1nn(-c2ccc(-c3ccccc3)cc2)cc1O	aSyn 5UTR inh 67
Cc1nn(Cc2ccc(C(=O)Nc3nccs3)cc2)c(C)c1Cl	BaF3 parental 43, Ba/F3 V617F tox 39
COc1ccc(Cl)cc1NC(=O)C(OC)c1ccccc1 (configuration not stated)	none
O=C(O)COc1ccc(/C=C/C(=O)c2ccc(C3CCCCC3)cc2)cc1	none (no result: BaF3 parental, APP 5UTR inh, Ba/F3 V617F tox)
Cc1ccc(C(=O)CN2C(=O)c3ccccc3S2(=O)=O)cc1	aSyn 5UTR inh 109.4 (no result: APP 5UTR inh)
COc1cccc(NC(=O)CSC(N)=O)c1	none
O=C(N/N=C/c1cccnc1)c1ccc(NC(=O)C(c2ccccc2)c2ccccc2)cc1	aSyn 5UTR inh 111, APP 5UTR inh 70
OCCN1CCN(CC(O)COc2ccc(C34CC5CC(CC(C5)C3)C4)cc2)CC1 (configuration not stated)	aSyn 5UTR inh 84.9
